Measured values from PubChem BioAssay (NCATS).
Inconclusive results are not listed. Calls of active or inactive are those of the source. Unless noted, calls follow the shape of the dose curve; as a rule, active = well fitted curve in the direction sought with a large enough effect; inconclusive = small, poorly fitted or top-dose-only effect, or another doubt; inactive = no such curve, though single readings can be large; an effect the other way counts as inactive or inconclusive.

Key:
[1] = target: Ubiquitin carboxyl-terminal hydrolase 1 (Homo sapiens) (UniProt O94782); assay: Inhibitors of USP1/UAF1: Pilot qHTS (AID 504865); also: potency is read from the fitted curve at half-maximal effect; nearly all actives have a fitted effect of over 35% in size
Chain of Ubiquitin carboxyl-terminal hydrolase 1 (Homo sapiens) (O94782 whole entry, looked up): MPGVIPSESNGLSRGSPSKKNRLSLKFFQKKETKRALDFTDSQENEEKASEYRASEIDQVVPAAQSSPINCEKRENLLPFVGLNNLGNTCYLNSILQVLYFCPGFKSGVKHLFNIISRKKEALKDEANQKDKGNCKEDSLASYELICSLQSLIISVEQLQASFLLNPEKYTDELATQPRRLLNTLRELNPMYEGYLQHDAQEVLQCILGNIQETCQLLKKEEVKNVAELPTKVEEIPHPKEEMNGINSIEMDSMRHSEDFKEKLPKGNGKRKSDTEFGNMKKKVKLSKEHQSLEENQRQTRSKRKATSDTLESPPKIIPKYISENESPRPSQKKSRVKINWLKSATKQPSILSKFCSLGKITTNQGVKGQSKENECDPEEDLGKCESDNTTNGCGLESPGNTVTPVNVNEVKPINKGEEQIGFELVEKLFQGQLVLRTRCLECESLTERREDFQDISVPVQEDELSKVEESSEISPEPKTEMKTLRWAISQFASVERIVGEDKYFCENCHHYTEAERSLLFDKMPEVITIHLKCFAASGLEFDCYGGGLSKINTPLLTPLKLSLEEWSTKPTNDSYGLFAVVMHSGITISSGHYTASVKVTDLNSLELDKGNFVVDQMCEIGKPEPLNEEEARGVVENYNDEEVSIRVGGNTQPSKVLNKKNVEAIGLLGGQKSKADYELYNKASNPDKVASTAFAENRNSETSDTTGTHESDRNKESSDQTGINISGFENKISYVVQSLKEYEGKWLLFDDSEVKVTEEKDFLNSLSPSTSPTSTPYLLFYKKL
Procedure, shortened: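 Kinetic fluorescence assay: 1nM USP1/UAF1, 15 min compound preincubation, then 150nM Ub-Rho; 480/540 nm.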

[2] = target: Luciferin 4-monooxygenase (Photinus pyralis) (UniProt P08659); assay: Biochemical firefly luciferase enzyme assay for NPC (AID 624030);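 also: purified P. pyralis luciferase at 10 nM with luciferin and ATP substrate; nearly all actives have a fitted effect of over 70% in size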
Chain of Luciferin 4-monooxygenase (Photinus pyralis) (P08659 whole entry, looked up): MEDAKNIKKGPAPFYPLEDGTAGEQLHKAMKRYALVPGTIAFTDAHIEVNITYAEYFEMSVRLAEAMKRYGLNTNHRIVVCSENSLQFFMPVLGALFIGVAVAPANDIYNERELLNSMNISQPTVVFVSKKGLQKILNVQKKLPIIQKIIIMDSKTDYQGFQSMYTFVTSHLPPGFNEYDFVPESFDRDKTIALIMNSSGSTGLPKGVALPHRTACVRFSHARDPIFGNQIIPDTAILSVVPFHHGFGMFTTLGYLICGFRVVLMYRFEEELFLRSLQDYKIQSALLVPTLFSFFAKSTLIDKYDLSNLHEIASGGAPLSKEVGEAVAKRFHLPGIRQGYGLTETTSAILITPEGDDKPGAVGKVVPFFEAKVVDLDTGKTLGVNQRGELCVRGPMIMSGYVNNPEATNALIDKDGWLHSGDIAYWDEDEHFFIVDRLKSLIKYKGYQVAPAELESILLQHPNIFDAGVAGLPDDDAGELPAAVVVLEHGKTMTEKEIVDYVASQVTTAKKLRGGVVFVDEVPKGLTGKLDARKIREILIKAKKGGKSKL
Procedure, shortened: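 Direct inhibition of firefly luciferase enzyme (10 nM final, 50 mM Tris Acetate) assessed by luminescence within 5 minutes. Percent activity scaled between DMSO and PTC124 positive control, with concentration-effect curves classified by fit quality and response.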

[3] = S16 Schwann cell viability assay (CellTiter-Glo assay) (AID 624031); also: potency is read from the fitted curve at half-maximal effect; nearly all actives have a fitted effect of over 70% in size
Procedure, shortened: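 Following overnight culture in 10% FBS DMEM, parental S16 rat Schwann cells are dosed for 24 h at 37 °C. Viability is read as CellTiter-Glo luminescence and expressed as % activity relative to DMSO (0%) and no-cell wells.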

[4] = S16 Schwann cell PMP22 intronic element firefly luciferase assay (AID 624032); also: potency is read from the fitted curve at half-maximal effect; nearly all actives have a fitted effect of over 30% in size
Procedure, shortened: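 Luciferase reporter of PMP22 intronic-element expression in stably transfected S16 rat Schwann cells, read by ONE-Glo luminescence after 24 h compound exposure at 37 C. Activity scaled between DMSO (0%) and positive-control PTC124; concentration-effect curves quality-classified.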

[5] = S16 Schwann cell PMP22 intronic element beta-lactamase assay (AID 624044; calls by dose curve; also: potency is read from the fitted curve at half-maximal effect; nearly all actives have a fitted effect of over 15% in size)
Procedure, shortened: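 Beta-lactamase reporter under a PMP22 intronic regulatory element in stable S16 rat Schwann cells; 24 h compound exposure. 460 nm blue signal normalized between DMSO (0%) and potassium clavulanate, with 535 nm FRET tracking viability; curves classed by r2 and response.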

[6] = qHTS Assay for Identifying Gametocytocidal Compounds (AID 743244); also: potency is read from the fitted curve at half-maximal effect; conditions: P. falciparum 3D7 stage III-V gametocytes, alamarBlue, 72 h; max response: active compounds read low
Procedure, shortened: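 In this qHTS viability screen, late-stage 3D7 gametocytes are incubated with compound for 72 h, then with alamarBlue for 24 h; reduced resorufin fluorescence marks killing.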

3D7 = assay: qHTS profiling for inhibitors of Plasmodium falciparum proliferation (AID 504749); also: potency is read from the fitted curve at half-maximal effect; nearly all actives have a fitted effect of over 60% in size; conditions: P. falciparum in erythrocytes, SYBR Green DNA, 72 h; series mostly up to 28.7 µM
Procedure, shortened: (§1)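 In a 72 h erythrocytic culture (37 C, humidified, 5% CO2) at 2.5% hematocrit and 0.3% starting parasitemia, compounds were tested; SYBR Green I in detergent lysis buffer stained parasite DNA overnight.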

7G8 = assay: as above; conditions: P. falciparum in erythrocytes, SYBR Green DNA, 72 h; series mostly up to 28.7 µM
Procedure, shortened: as §1

AA1029 = assay: as above; conditions: P. falciparum in erythrocytes, SYBR Green DNA, 72 h; series mostly up to 28.7 µM
Procedure, shortened: as §1

AS120 = assay: as above; conditions: P. falciparum in erythrocytes, SYBR Green DNA, 72 h; series mostly up to 28.7 µM
Procedure, shortened: as §1

ATS189 = assay: as above; conditions: P. falciparum in erythrocytes, SYBR Green DNA, 72 h; series mostly up to 28.7 µM
Procedure, shortened: as §1

ATS95 = assay: as above; conditions: P. falciparum in erythrocytes, SYBR Green DNA, 72 h; series mostly up to 28.7 µM
Procedure, shortened: as §1

C2A = assay: as above; conditions: P. falciparum in erythrocytes, SYBR Green DNA, 72 h; series mostly up to 28.7 µM
Procedure, shortened: as §1

CP185 = assay: as above; conditions: P. falciparum in erythrocytes, SYBR Green DNA, 72 h; series mostly up to 28.7 µM
Procedure, shortened: as §1

CP191 = assay: as above; conditions: P. falciparum in erythrocytes, SYBR Green DNA, 72 h; series mostly up to 28.7 µM
Procedure, shortened: as §1

CP192 = assay: as above; conditions: P. falciparum in erythrocytes, SYBR Green DNA, 72 h; series mostly up to 28.7 µM
Procedure, shortened: as §1

CP194 = assay: as above; conditions: P. falciparum in erythrocytes, SYBR Green DNA, 72 h; series mostly up to 28.7 µM
Procedure, shortened: as §1

CP201 = assay: as above; conditions: P. falciparum in erythrocytes, SYBR Green DNA, 72 h; series mostly up to 28.7 µM
Procedure, shortened: as §1

CP203 = assay: as above; conditions: P. falciparum in erythrocytes, SYBR Green DNA, 72 h; series mostly up to 28.7 µM
Procedure, shortened: as §1

CP211 = assay: as above; conditions: P. falciparum in erythrocytes, SYBR Green DNA, 72 h; series mostly up to 28.7 µM
Procedure, shortened: as §1

CP215 = assay: as above; conditions: P. falciparum in erythrocytes, SYBR Green DNA, 72 h; series mostly up to 28.7 µM
Procedure, shortened: as §1

CP217 = assay: as above; conditions: P. falciparum in erythrocytes, SYBR Green DNA, 72 h; series mostly up to 28.7 µM
Procedure, shortened: as §1

CP237 = assay: as above; conditions: P. falciparum in erythrocytes, SYBR Green DNA, 72 h; series mostly up to 28.7 µM
Procedure, shortened: as §1

CP238 = assay: as above; conditions: P. falciparum in erythrocytes, SYBR Green DNA, 72 h; series mostly up to 28.7 µM
Procedure, shortened: as §1

CP247 = assay: as above; conditions: P. falciparum in erythrocytes, SYBR Green DNA, 72 h; series mostly up to 28.7 µM
Procedure, shortened: as §1

CP250 = assay: as above; conditions: P. falciparum in erythrocytes, SYBR Green DNA, 72 h; series mostly up to 28.7 µM
Procedure, shortened: as §1

CP252 = assay: as above; conditions: P. falciparum in erythrocytes, SYBR Green DNA, 72 h; series mostly up to 28.7 µM
Procedure, shortened: as §1

CP256 = assay: as above; conditions: P. falciparum in erythrocytes, SYBR Green DNA, 72 h; series mostly up to 28.7 µM
Procedure, shortened: as §1

CP260 = assay: as above; conditions: P. falciparum in erythrocytes, SYBR Green DNA, 72 h; series mostly up to 28.7 µM
Procedure, shortened: as §1

CP262 = assay: as above; conditions: P. falciparum in erythrocytes, SYBR Green DNA, 72 h; series mostly up to 28.7 µM
Procedure, shortened: as §1

CP265 = assay: as above; conditions: P. falciparum in erythrocytes, SYBR Green DNA, 72 h; series mostly up to 28.7 µM
Procedure, shortened: as §1

CP266 = assay: as above; conditions: P. falciparum in erythrocytes, SYBR Green DNA, 72 h; series mostly up to 28.7 µM
Procedure, shortened: as §1

CP268 = assay: as above; conditions: P. falciparum in erythrocytes, SYBR Green DNA, 72 h; series mostly up to 28.7 µM
Procedure, shortened: as §1

For `CCCCCCCCCC[N+](C)(C)CCCCCCCCCC`, the Potency [1] was 31.6 µM (active), the Potency [2] was “inactive” and the Potency [3] was 18.1 µM (active). The Potency [4] was 16.1 µM (active), the Potency [5] was 25.1 µM (active) and the Potency [6] was 7.94 µM (active). The Potency (3D7) was 2 µM (active), the Potency (7G8) was 2 µM (active) and the Potency (AA1029) was 7.08 µM (active). The Potency (AS120) was 6.31 µM (active), the Potency (ATS189) was 7.08 µM (active) and the Potency (ATS95) was 6.31 µM (active). For the same compound, the Potency (C2A) was 4.47 µM (active), the Potency (CP185) was 4.47 µM (active) and the Potency (CP191) was 3.98 µM (active). The Potency (CP192) was 4.78 µM (active), the Potency (CP194) was 6.75 µM (active) and the Potency (CP201) was 9.53 µM (active). The Potency (CP203) was 6.75 µM (active), the Potency (CP211) was 9.53 µM (active) and the Potency (CP215) was 8.49 µM (active). For the same compound, the Potency (CP217) was 4.47 µM (active), the Potency (CP237) was 7.08 µM (active) and the Potency (CP238) was 5.62 µM (active). For the same compound, the Potency (CP247) was 4.47 µM (active), the Potency (CP250) was 4.47 µM (active) and the Potency (CP252) was 7.08 µM (active). The Potency (CP256) was 4.47 µM (active), the Potency (CP260) was 3.98 µM (active) and the Potency (CP262) was 5.36 µM (active). The Potency (CP265) was 5.01 µM (active), the Potency (CP266) was 6.75 µM (active) and the Potency (CP268) was 6.01 µM (active).
